According to the supplement of paper PMC10849652:
Targets with a hit are over-represented here; the source holds about 8,800 in all. About 0.5% of all pairs of compound and target were hits.

Legend:
Assay in all cases: log2 fold change, soluble protein after heating vs DMSO (PISA); higher = thermal stabilisation; K562 lysate, 10 uM; active = over 0.2 and 3.5 SD of the protein, either way, in both replicates (recomputed)
[1] = compound: C1=CC=C(C=C1)[C@H](COC2=CC3=C(C=C2)NC(=O)N3)NC(=O)C4=CC=CN(C4=O)CC5=CC(=C(C=C5)F)F
Procedure, shortened: (§1)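 Dounce homogenisation of K562 pellets in PBS pH 7.4 with 1 mM MgCl2 produced a crude extract, used at 1 mg/mL protein. Exposure to 10 μM compound lasted 30 min, and aliquots were then heated for 3 min across 48°C-58°C, pooled and brought to 0.5% NP-40 at 4°C. The supernatant after 21,000xg for 90 min was quantified by TMTpro 16plex LC-MS/MS with channel sums equalised. Duplicate values are given as log-two fold change in thermal stability relative to solvent controls.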

[2] = compound: CC1=C(SC2=C1C(=N[C@H](C3=NN=C(N32)C)CC(=O)N)C4=CC=C(C=C4)Cl)C
Procedure, shortened: as §1

[3] = compound: CC1=C2C(=CC=C1)N=C(N(C2=O)C3=CC=CC=C3C)CN4C=NC5=C(N=CN=C54)N
Procedure, shortened: as §1

[4] = compound: Cc1sc2c(c1C)C(c1ccc(Cl)cc1)=N[C@@H](CC(=O)OC(C)(C)C)c1nnc(C)n1-2
Procedure, shortened: as §1

[5] = compound: c1ccc([C@@H]2C[C@H]2NC2CCNCC2)cc1
Procedure, shortened: as §1

Measured: log2 fold change

MOCS3 (UniProt O95396)
UniProt O95396, sequence (O95396 whole entry, looked up): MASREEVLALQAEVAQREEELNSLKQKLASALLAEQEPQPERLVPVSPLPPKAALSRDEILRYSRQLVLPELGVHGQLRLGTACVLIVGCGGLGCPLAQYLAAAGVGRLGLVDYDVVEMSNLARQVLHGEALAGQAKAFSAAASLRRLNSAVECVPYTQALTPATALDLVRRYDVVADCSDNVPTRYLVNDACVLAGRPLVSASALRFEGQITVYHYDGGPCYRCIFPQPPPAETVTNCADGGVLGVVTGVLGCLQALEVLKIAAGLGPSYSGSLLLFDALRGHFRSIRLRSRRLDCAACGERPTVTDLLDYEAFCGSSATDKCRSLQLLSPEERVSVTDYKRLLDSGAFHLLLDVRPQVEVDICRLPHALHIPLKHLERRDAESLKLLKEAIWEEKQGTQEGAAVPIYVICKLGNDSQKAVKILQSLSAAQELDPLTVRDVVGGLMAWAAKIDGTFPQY
inactive: [1] -0.056 | [2] -0.019 | [3] 0.278 | [4] 0.025 | [5] -0.176

MAPK1 (UniProt P28482)
inactive: [1] 0.045 | [2] -0.006 | [3] -0.016 | [4] 0.039 | [5] 0.012

LDAH isoform 2 (UniProt Q9H6V9)
UniProt Q9H6V9, sequence (Q9H6V9 whole entry, looked up): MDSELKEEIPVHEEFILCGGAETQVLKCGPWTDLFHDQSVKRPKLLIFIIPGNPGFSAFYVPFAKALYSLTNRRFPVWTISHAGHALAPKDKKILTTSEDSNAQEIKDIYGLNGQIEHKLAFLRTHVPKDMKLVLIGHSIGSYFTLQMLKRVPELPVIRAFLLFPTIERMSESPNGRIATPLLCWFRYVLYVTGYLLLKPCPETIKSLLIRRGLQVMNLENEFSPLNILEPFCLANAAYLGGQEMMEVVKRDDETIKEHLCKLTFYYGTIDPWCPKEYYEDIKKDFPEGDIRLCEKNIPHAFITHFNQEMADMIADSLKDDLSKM
inactive: [1] -0.119 | [2] 0.018 | [3] 0.001 | [4] 0.075 | [5] -0.002

MAP2K1 (UniProt Q02750)
UniProt Q02750, sequence (Q02750 whole entry, looked up): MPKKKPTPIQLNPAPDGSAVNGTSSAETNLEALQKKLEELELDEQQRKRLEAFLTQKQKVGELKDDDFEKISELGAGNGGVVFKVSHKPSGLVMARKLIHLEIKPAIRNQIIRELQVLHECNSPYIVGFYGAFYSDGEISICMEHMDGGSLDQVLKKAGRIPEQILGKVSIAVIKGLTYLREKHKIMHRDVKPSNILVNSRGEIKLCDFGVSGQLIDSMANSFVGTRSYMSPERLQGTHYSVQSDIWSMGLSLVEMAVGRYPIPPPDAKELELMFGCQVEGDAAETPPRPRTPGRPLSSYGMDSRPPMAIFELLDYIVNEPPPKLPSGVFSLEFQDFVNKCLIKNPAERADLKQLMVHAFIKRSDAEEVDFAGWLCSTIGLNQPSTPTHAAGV
inactive: [1] -0.012 | [2] 0.016 | [3] -0.047 | [4] -0.048 | [5] 0.081

MINDY1 isoform 3 (UniProt Q8N5J2)
UniProt Q8N5J2, sequence (Q8N5J2 whole entry, looked up): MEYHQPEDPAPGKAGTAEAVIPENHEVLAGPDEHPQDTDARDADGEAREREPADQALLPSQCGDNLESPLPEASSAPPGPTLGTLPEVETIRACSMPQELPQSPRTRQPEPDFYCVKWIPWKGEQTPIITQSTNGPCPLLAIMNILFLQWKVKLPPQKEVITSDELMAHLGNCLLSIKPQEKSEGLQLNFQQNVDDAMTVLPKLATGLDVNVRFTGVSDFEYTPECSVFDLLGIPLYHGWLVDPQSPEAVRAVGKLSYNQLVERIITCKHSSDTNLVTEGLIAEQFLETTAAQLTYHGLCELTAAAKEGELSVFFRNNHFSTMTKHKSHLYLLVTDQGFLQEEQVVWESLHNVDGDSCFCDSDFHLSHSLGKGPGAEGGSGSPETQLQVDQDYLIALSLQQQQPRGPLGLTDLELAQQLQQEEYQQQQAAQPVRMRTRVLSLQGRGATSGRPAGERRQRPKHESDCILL
inactive: [1] 0.017 | [2] 0.061 | [3] -0.003 | [4] 0.028

MLXIP (UniProt Q9HAP2)
inactive: [1] -0.063 | [2] 0.005 | [3] 0.018 | [4] 0.031 | [5] -0.025

KIF4B (UniProt Q2VIQ3)
inactive: [1] 0.035 | [2] 0.009 | [3] -0.02 | [4] 0.029 | [5] 0.013

MARK1 (UniProt Q9P0L2)
inactive: [1] -0.034 | [2] 0.036 | [3] 0.019 | [4] -0.006 | [5] 0.116

KRIT1 (UniProt O00522)
inactive: [1] -0.026 | [2] -0.041 | [3] 0.099 | [4] -0.082

MAST4 (UniProt O15021)
inactive: [1] 0.007 | [2] -0.019 | [3] -0.037 | [4] 0.023 | [5] 0

MICB, A0A140T979
inactive: [1] 0.028 | [2] -0.012 | [3] -0.003 | [4] 0.026 | [5] 0.019

MAPK8 isoform 3 (UniProt P45983)
inactive: [1] -0.01 | [2] 0.03 | [3] 0.004 | [4] 0.071 | [5] -0.026

MACO1 (UniProt Q8N5G2)
UniProt Q8N5G2, sequence (Q8N5G2 whole entry, looked up): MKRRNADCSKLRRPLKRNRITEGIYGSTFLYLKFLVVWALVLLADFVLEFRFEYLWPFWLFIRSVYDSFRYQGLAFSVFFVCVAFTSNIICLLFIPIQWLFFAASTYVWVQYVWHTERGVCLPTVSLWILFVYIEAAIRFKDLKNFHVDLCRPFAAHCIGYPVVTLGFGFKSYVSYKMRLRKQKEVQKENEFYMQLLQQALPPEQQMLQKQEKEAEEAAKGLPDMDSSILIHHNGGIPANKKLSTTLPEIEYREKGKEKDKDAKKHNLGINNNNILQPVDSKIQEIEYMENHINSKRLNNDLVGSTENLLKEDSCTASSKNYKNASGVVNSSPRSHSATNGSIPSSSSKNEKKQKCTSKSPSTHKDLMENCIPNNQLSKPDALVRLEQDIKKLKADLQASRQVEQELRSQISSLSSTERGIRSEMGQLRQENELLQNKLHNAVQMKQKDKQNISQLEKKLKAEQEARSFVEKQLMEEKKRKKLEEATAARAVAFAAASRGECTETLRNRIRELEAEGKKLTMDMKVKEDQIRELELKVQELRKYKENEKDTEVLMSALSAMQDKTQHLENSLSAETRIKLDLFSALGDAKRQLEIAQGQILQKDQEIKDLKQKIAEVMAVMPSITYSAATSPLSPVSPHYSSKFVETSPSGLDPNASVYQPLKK
inactive: [1] -0.039 | [2] -0.044 | [3] 0.125 | [4] -0.04 | [5] 0.092

MAP1S (UniProt Q66K74)
inactive: [1] 0.029 | [2] 0.011 | [3] 0.021 | [4] 0.019 | [5] 0.018

KIF2A isoform 4 (UniProt O00139)
inactive: [1] 0.006 | [2] -0.012 | [3] 0.015 | [4] 0.012 | [5] 0.04

KIF14 (UniProt Q15058)
UniProt Q15058, sequence (Q15058 whole entry, looked up): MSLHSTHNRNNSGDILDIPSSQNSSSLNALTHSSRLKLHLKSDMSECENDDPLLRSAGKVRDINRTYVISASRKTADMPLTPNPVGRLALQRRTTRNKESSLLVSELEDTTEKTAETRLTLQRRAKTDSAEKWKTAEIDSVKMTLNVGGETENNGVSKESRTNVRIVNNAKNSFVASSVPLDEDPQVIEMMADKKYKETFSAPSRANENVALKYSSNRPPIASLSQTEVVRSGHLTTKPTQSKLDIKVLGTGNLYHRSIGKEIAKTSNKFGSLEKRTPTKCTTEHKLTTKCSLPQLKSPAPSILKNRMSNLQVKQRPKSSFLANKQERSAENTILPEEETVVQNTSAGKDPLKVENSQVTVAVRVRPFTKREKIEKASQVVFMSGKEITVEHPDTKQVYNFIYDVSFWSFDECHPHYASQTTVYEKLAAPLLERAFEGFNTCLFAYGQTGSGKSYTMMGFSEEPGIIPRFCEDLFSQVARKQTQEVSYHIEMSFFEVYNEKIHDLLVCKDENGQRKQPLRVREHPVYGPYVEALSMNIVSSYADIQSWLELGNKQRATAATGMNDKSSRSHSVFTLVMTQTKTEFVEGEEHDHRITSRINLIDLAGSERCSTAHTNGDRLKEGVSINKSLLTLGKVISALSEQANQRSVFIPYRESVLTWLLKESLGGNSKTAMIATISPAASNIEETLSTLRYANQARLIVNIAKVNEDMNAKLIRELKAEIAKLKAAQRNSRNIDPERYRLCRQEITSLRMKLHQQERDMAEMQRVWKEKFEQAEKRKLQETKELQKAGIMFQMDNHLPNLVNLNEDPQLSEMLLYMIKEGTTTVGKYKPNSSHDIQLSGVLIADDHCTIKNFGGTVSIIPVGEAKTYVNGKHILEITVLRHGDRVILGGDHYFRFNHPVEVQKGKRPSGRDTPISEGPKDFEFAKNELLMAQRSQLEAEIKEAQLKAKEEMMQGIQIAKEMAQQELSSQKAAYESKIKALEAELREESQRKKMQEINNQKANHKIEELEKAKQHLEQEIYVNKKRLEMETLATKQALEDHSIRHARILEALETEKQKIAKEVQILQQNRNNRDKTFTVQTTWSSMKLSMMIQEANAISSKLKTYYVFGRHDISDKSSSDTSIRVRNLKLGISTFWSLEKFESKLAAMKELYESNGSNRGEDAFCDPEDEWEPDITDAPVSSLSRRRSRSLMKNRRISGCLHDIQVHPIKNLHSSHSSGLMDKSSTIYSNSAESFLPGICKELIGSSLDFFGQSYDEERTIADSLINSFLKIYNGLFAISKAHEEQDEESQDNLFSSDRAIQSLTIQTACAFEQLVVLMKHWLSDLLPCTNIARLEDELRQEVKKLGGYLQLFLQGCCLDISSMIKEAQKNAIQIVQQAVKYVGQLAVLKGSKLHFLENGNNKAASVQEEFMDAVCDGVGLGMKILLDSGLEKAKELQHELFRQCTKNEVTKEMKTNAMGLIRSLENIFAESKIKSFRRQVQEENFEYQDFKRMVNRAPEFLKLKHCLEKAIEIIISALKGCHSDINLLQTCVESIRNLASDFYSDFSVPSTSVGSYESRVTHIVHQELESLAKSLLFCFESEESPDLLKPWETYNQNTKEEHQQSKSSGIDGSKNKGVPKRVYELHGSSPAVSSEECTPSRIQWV
inactive: [1] 0.028 | [2] -0.148 | [3] 0.059 | [4] -0.012 | [5] 0.039

MAP4K4 isoform 3 (UniProt O95819)
inactive: [1] 0.022 | [2] 0.029 | [3] 0.015 | [4] -0.021 | [5] 0.083

LZTR1 (UniProt Q8N653)
UniProt Q8N653, sequence (Q8N653 whole entry, looked up): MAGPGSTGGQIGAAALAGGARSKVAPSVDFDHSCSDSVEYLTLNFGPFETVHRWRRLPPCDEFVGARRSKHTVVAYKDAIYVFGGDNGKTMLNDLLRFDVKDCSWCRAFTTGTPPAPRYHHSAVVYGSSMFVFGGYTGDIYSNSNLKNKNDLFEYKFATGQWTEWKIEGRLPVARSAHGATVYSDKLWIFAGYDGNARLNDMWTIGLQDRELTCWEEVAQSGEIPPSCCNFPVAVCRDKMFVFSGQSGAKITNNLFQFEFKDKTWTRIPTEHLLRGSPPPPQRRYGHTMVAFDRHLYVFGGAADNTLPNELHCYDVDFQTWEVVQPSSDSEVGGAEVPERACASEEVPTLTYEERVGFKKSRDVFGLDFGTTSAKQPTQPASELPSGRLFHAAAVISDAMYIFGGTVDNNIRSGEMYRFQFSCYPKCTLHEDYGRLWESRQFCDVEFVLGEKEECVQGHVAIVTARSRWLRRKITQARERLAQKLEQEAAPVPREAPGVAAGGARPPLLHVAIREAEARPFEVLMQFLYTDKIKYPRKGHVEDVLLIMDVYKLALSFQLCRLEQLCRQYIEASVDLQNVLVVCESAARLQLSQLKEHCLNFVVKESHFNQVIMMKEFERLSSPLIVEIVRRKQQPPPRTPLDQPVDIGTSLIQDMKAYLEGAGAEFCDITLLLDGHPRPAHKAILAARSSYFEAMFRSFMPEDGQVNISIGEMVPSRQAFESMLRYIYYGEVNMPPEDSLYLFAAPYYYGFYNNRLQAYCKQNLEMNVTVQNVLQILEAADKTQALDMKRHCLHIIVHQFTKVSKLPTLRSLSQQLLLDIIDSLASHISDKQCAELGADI
inactive: [1] -0.237 | [2] 0.004 | [3] 0.005 | [4] -0.004 | [5] 0.036

MARK3 (UniProt P27448)
inactive: [1] 0.02 | [2] 0.069 | [3] 0.118 | [4] -0.06 | [5] 0.053

LIG3 (UniProt P49916)
inactive: [1] -0.003 | [2] -0.018 | [3] -0.014 | [4] -0.035 | [5] 0.021

MED10 (UniProt Q9BTT4)
UniProt Q9BTT4, sequence (Q9BTT4 whole entry, looked up): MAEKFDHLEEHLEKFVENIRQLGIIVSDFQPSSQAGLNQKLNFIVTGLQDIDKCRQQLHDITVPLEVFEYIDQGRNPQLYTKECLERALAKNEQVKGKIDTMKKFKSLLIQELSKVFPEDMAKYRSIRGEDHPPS
inactive: [1] 0.038 | [2] -0.033 | [3] -0.04 | [4] 0.015 | [5] -0.009

KIF21A isoform 5 (UniProt Q7Z4S6)
inactive: [1] -0.023 | [2] 0.024 | [3] -0.003 | [4] 0.009 | [5] 0.118

LIMS1 isoform 3 (UniProt P48059)
inactive: [1] -0.006 | [2] 0.006 | [3] -0.026 | [4] 0.037 | [5] -0.057

LARP4B (UniProt Q92615)
inactive: [1] 0.031 | [2] -0.034 | [3] 0.002 | [4] 0.03 | [5] -0.037
